Unmarked numbers belong to inactive results. Inconclusive results are not listed. Activity calls are given as the source filed them. Unless noted, calls come from the whole dose curve; as a rule, active = well fitted curve in the direction sought with a large enough effect in the repeat runs; inconclusive = weak or mixed curves; inactive = no such curve, though single readings can be large; an effect the other way counts as inactive or inconclusive.

The target in experiment [1] is Thyrotropin-releasing hormone receptor (Homo sapiens) (UniProt P34981). The experiment can be described thus: qHTS assay to identify small molecule agonists of the thyrotropin-releasing hormone receptor (TRHR) signaling pathway (AID 1346891; calls by dose curve;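 note: HEK293 cells expressing TRHR with calcium dye readout; series mostly up to about 58 µM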). Summed up:
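Agonist-mode calcium mobilisation screen: TRHR-transfected HEK293 cells cultured overnight (18 h), dye-loaded for 2 h at 37 °C, exposed to compounds, and monitored by fluorescence for 3 min.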
On the technique in general: Quantitative high-throughput screening tests each substance at several concentrations.

Experiment [2] can be described thus: Human pregnane X receptor (PXR) small molecule agonists, qHTS cell viability counter screen (AID 1346977). Note: nearly all actives have a fitted effect of over 50% in size. The procedure, abridged:
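Measures live-cell protease fluorescence (CellTiter-Fluor) in PXR-Luc HepG2 cells treated 24hr with compounds at 37C. Cells had 5hr to attach before pin transfer of DMSO solutions.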

The nature of experiment [3]: Caspase-3/7 induction in HepG2 cells by small molecules, qHTS assay (AID 1346978). Note: nearly all actives have a fitted effect of over 15% in size. The procedure, abridged:
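Caspase-3/7 induction was measured by Caspase-Glo 3/7 luminescence (30 min, room temperature) after a 17 hr compound exposure of wild-type HepG2 cells seeded at 2,000 per well and pre-incubated 5 hr.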

Experiment [4] in a line: Caspase-3/7 induction in CHO-K1 cells by small molecules, qHTS cell viability counter screen (AID 1346979). Note: nearly all actives have a fitted effect of over 35% in size. The procedure, abridged:
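In the same wells as the caspase read, viability of compound-treated wild-type CHO-K1 cells was assessed using CellTiter-Fluor, added after 16hr at 37C and measured by fluorescence following 1hr further incubation.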

Experiment [5] can be described thus: Caspase-3/7 induction in CHO-K1 cells by small molecules, qHTS assay (AID 1346980). Note: nearly all actives have a fitted effect of over 15% in size. Summed up:
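Luminescent Caspase-Glo 3/7 read (30min, room temperature) quantified apoptosis induction. Cells were wild-type CHO-K1, treated with compound for 17hr at 37 C and 5% CO2.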

A short description of experiment [6]: Caspase-3/7 induction in HepG2 cells by small molecules, qHTS cell viability counter screen (AID 1346981). Note: series mostly up to about 92 µM; nearly all actives have a fitted effect of over 30% in size. Summed up: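 In this quantitative HTS counter screen, compounds delivered in DMSO were left on unmodified HepG2 cells for 16 hr at 37 C. Viability was then determined fluorometrically with CellTiter-Fluor, in parallel with caspase-3/7 induction in the same wells.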

Experiment [7] addresses Nuclear receptor subfamily 1 group I member 2 (Homo sapiens) (UniProt O75469). The experiment can be described thus: Human pregnane X receptor (PXR) small molecule agonists, qHTS assay (AID 1346982). Note: nearly all actives have a fitted effect of over 35% in size. The procedure, abridged: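 Reporter HepG2 cells expressing PXR-Luc are cultured in charcoal-stripped FBS (5%), treated with compounds for 24 hr at 37 C, and assayed by ONE-Glo luminescence after 30 min at room temperature.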

Experiment [8] concerns the target Cytochrome P450 2D6 (Homo sapiens) (UniProt P10635). The experiment can be described thus: Cytochrome P450 Family 2 Subfamily D Member 6 (CYP2D6) small molecule antagonists: luciferase reporter qHTS assay (AID 1671196). Note: nearly all actives have a fitted effect of over 50% in size. Note: potency is the fitted concentration of half-maximal effect. Summed up:
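Test chemicals meet CYP2D6 plus proluciferin substrate (10 min, RT); NADPH regenerating solution then drives turnover for 1 h. Detection reagent halts the reaction; luminescence measured after 20 min.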
(In general: A reporter such as luciferase makes a cellular process visible.)

In experiment [9] the target is Cytochrome P450 2C19 (Homo sapiens) (UniProt P33261). Nature of the experiment: Cytochrome P450 Family 2 Subfamily C Member 19 (CYP2C19) small molecule antagonists: luciferase reporter qHTS assay (AID 1671197). Note: nearly all actives have a fitted effect of over 65% in size. Note: potency is the fitted concentration of half-maximal effect. The procedure, abridged:
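CYP2C19 P450-Glo, 1536-well qHTS. Cpd + enzyme/proluciferin substrate 10 min RT; + NADPH regen, 37C 1 h; stop with luciferin detection reagent, 20 min RT, luminescence (RLU). Pos ctrl ketoconazole.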

The target in experiment [10] is Cytochrome P450 2C9 (Homo sapiens) (UniProt P11712). The experiment can be described thus: Cytochrome P450 Family 2 Subfamily C Member 9 (CYP2C9) small molecule antagonists: luciferase reporter qHTS assay (AID 1671198). Note: nearly all actives have a fitted effect of over 50% in size. Note: potency is the fitted concentration of half-maximal effect. Summed up:
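Enzyme-substrate mix preincubated with compound 10 min at room temperature; reaction started with NADPH regeneration solution, 1 h 37C. Luminescent luciferin product read after 20 min detection reagent.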

In experiment [11] the target is Voltage-gated inwardly rectifying potassium channel KCNH2 (Homo sapiens) (UniProt Q12809). The experiment can be described thus: Human Ether-a-go-go-Related Gene (hERG) channel small molecule antagonists: fluorescence cell-based qHTS assay (AID 1671200).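 Note: hERG-expressing U2OS cells given a thallium stimulus after FluxOR II dye loading; series mostly up to about 77 µM; nearly all actives have a fitted effect of over 50% in size.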 Summed up: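 Quantitative HTS in hERG-U2OS cells: thallium entry through the channel reports activity, read as continuous 480/540 nm fluorescence over 2 min after stimulus addition.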

The target of experiment [12] is Cytochrome P450 3A4 (Homo sapiens) (UniProt P08684). Nature of the experiment: Cytochrome P450 Family 3 Subfamily A Member 4 (CYP3A4) small molecule antagonists: luciferase reporter qHTS assay (AID 1671201). Summed up: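 Inhibition of CYP3A4 is measured as loss of light: the enzyme converts a proluciferin substrate to luciferin, detected luminescently. Reaction ran 1 h at room temperature with NADPH regeneration after a 10 min compound preincubation.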

Experiment [13] deals with Cytochrome P450 1A2 (Homo sapiens) (UniProt P05177). Nature of the experiment: Cytochrome P450 Family 1 Subfamily A Member 2 (CYP1A2) small molecule antagonists: luciferase reporter qHTS assay (AID 1671199). Note: nearly all actives have a fitted effect of over 50% in size. Note: potency is the fitted concentration of half-maximal effect. The procedure, abridged: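 Steps: enzyme-substrate mix dispensed; test compounds and furafylline control pinned in; 10 min room temperature; NADPH regeneration solution added, 1 h; reaction stopped with luciferin detection reagent; luminescence read after 20 min.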
Sequence of Cytochrome P450 1A2 (Homo sapiens) (P05177 whole entry, looked up): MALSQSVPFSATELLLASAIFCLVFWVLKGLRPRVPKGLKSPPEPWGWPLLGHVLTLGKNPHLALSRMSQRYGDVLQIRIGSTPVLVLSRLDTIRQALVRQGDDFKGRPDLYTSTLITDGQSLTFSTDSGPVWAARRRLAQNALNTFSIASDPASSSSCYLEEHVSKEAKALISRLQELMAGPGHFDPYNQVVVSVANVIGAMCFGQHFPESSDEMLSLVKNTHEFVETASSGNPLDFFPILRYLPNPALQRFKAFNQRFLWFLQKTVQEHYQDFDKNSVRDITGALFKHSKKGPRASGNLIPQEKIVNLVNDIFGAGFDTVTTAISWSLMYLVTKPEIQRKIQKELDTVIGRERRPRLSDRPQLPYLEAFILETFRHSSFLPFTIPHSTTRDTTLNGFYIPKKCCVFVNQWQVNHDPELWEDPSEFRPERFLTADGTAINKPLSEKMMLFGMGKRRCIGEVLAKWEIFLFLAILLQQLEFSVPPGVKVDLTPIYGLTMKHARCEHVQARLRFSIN

Sequence of Voltage-gated inwardly rectifying potassium channel KCNH2 (Homo sapiens) (Q12809 whole entry, looked up): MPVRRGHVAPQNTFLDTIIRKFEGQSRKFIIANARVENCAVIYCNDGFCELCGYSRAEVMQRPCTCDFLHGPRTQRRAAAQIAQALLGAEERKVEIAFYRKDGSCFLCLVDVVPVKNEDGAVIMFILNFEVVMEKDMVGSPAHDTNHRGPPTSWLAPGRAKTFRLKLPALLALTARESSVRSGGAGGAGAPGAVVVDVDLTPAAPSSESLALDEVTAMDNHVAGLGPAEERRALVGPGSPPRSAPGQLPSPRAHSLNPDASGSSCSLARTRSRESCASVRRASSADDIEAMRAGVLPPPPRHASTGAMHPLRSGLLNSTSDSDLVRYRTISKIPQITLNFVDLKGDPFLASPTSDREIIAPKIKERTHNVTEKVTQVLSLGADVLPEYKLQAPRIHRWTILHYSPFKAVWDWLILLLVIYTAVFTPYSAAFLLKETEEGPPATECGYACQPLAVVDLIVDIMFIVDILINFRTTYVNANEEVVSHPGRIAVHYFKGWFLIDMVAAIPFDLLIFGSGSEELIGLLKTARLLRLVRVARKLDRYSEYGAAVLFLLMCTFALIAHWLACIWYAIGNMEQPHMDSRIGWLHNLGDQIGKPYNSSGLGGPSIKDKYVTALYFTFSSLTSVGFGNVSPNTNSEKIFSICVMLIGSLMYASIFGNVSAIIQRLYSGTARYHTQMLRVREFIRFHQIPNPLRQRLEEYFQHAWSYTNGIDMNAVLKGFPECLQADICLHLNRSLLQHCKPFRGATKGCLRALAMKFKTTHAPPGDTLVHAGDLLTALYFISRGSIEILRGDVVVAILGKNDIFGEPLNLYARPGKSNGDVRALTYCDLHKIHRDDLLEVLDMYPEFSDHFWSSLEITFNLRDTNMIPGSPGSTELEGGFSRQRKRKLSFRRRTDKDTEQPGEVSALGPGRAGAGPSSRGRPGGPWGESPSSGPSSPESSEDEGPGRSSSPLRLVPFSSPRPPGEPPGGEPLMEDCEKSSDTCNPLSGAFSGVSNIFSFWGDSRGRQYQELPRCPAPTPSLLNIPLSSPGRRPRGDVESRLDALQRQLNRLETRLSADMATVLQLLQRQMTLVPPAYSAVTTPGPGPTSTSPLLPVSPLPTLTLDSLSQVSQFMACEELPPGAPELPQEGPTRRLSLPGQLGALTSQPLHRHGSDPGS
Sequence of Nuclear receptor subfamily 1 group I member 2 (Homo sapiens) (O75469 whole entry, looked up): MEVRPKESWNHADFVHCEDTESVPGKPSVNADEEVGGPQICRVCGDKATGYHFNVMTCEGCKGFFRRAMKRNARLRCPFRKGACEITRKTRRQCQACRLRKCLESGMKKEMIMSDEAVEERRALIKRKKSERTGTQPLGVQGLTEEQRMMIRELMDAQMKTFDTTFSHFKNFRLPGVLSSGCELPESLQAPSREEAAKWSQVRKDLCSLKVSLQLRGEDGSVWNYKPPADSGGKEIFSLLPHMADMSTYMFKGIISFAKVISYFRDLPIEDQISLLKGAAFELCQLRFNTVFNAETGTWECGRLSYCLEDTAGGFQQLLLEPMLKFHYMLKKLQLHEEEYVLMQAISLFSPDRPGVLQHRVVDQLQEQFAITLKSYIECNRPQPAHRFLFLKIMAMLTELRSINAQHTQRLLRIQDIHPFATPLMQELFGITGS
Sequence of Cytochrome P450 2C19 (Homo sapiens) (P33261 whole entry, looked up): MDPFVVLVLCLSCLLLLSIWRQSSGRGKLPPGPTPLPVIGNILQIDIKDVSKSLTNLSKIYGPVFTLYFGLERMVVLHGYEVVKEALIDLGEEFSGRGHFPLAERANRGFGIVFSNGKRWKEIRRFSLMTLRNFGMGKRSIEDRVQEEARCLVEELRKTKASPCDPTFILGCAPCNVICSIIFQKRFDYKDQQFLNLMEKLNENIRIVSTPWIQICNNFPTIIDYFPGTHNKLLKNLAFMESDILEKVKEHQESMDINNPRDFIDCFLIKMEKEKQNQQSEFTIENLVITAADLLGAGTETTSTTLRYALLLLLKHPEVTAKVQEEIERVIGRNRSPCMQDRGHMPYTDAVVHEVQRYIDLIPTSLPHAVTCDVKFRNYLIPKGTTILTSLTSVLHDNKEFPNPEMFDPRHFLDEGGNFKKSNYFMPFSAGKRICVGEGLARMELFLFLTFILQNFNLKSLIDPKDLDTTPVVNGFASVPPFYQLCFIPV
Sequence of Cytochrome P450 2C9 (Homo sapiens) (P11712 whole entry, looked up): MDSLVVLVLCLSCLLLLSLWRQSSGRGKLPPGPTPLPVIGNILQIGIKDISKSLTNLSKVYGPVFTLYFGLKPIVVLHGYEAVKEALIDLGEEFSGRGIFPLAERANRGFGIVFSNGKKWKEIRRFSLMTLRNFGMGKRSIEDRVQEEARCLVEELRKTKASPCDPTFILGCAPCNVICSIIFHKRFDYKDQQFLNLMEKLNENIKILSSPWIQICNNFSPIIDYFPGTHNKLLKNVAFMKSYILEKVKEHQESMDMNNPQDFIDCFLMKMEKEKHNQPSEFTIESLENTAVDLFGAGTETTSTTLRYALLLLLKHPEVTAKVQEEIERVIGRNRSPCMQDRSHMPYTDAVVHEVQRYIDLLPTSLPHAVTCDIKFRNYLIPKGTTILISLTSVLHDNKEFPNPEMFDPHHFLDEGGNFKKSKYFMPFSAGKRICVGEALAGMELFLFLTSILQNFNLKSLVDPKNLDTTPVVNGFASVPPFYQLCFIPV
Sequence of Thyrotropin-releasing hormone receptor (Homo sapiens) (P34981 whole entry, looked up): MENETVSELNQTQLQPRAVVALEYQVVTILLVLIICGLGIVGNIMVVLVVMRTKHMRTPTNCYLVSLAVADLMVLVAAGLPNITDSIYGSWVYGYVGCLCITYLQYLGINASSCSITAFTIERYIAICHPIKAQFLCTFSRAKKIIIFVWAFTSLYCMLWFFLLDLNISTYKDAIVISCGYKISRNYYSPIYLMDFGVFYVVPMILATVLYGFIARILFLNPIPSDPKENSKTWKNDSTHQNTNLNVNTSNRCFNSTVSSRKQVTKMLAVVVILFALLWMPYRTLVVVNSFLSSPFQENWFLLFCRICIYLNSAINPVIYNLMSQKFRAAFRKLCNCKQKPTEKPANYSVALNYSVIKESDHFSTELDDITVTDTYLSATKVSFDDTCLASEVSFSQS
Sequence of Cytochrome P450 2D6 (Homo sapiens) (P10635 whole entry, looked up): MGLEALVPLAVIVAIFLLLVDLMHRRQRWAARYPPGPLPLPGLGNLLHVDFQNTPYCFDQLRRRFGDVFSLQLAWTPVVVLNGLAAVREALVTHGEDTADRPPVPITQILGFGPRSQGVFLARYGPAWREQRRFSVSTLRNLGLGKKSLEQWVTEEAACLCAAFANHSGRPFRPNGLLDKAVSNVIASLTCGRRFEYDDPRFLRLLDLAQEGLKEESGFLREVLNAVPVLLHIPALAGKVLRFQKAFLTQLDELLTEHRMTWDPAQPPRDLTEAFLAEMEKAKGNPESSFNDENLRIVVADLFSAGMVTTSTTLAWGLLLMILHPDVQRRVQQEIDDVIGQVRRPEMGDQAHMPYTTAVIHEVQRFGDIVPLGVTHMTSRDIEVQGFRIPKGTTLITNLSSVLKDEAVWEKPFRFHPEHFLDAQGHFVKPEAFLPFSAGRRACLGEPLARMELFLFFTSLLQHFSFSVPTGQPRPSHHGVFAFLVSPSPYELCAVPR
Sequence of Cytochrome P450 3A4 (Homo sapiens) (P08684 whole entry, looked up): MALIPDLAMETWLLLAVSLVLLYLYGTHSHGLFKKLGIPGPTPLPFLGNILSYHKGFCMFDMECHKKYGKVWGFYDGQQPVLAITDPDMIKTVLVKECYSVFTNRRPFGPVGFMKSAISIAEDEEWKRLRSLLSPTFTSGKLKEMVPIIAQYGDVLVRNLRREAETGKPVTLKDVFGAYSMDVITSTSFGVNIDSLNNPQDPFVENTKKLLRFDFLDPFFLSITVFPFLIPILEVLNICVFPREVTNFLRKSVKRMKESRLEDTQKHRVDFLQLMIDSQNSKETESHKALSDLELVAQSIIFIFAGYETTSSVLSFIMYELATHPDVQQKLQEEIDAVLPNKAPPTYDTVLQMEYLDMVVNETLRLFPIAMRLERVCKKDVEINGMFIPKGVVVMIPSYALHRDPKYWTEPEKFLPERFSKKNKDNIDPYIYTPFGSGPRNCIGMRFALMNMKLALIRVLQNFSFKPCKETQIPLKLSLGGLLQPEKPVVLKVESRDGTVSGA

`CCSC(=O)N(CC)CC`: the molecule was classed as inactive in experiment [1] and in experiment [5]. Further, the Potency entry in [2], in experiment [3], in experiment [4], in experiment [6], in experiment [7] and in experiment [8] was “inactive” each time. In addition, the Potency result in experiment [9], in experiment [10], in [11] and in experiment [12] was “inactive” in each case.

With `COC(C)(C)OC`, the molecule was called inactive in experiment [1] and in experiment [5]. Also, the Potency result in experiment [2], in [3], in [4], in experiment [6], in [7] and in [8] was “inactive” each time. The Potency result in [10], in [11] and in experiment [12] was “inactive” throughout. Further, in [9], the Potency is 69 µM (active).

As to `CC(C)C(=O)OCCOc1ccccc1`, the call in experiment [1] and in experiment [5] was inactive. In addition, the Potency entry in experiment [2], in experiment [3], in experiment [4], in experiment [6], in [7] and in experiment [8] was “inactive” each time. The Potency entry in experiment [11] and in experiment [12] was “inactive” in each case. Also, the Potency is 39.9 µM (active) in experiment [9], 39.9 µM (active) in experiment [10] and 31.7 µM (active) in experiment [13].

On to `O=C(O)/C=C/c1ccc(O)c(O)c1`, for which the molecule was called inactive in [1] and in experiment [5]. In addition, the Potency entry in experiment [2], in experiment [3], in experiment [4], in experiment [6], in experiment [7] and in [8] was “inactive” in each case. Moreover, the Potency result in experiment [10], in experiment [13], in [11] and in experiment [12] was “inactive” in each case.

In the case of `BrC(Br)C(Br)Br`, the molecule was classed as inactive in experiment [1] and in [5]. The Potency result in [2], in experiment [3], in [4], in [6], in experiment [7] and in [8] was “inactive” throughout. Moreover, the Potency entry in [10], in [11] and in experiment [12] was “inactive” in each case.

Consider `O=C(O)c1cccc(C[C@@H]2COc3ccc(OCc4nc5cc(F)ccc5s4)cc3[C@@H]2O)c1`, for which the molecule was classed as inactive in [1] and in experiment [5]. Also, the Potency entry in [2], in experiment [3], in experiment [4], in experiment [6], in experiment [7] and in experiment [8] was “inactive” each time. For the same molecule, the Potency result in [9] and in [12] was “inactive” in each case. Also, the figures for the Potency in experiment [10] and in [13] were 40 µM (active) and 31.8 µM (active), respectively.

As to `Oc1cccc2[nH]ccc12`, the molecule was called inactive in [1] and in experiment [5]. Moreover, the Potency entry in experiment [2], in experiment [3], in experiment [4], in experiment [6], in [7] and in experiment [9] was “inactive” in each case. In addition, the Potency result in experiment [13], in [11] and in experiment [12] was “inactive” throughout. Moreover, the Potency in experiment [8] and in experiment [10] was 15.5 µM (active) each time.

For the molecule `CCOc1ncc(F)c(=O)[nH]1`, the call in experiment [1] and in [5] was inactive. Moreover, the Potency entry in [2], in experiment [3], in [4], in [6], in [7] and in experiment [8] was “inactive” each time. Further, the Potency entry in experiment [9], in [10], in [11] and in experiment [12] was “inactive” throughout.

As to `O=CNNC=O`, the molecule was called inactive in experiment [1] and in experiment [5]. Besides, the Potency entry in [2], in experiment [3], in experiment [4], in experiment [6], in experiment [7] and in experiment [8] was “inactive” each time. Also, the Potency result in [9], in experiment [10], in [13], in [11] and in experiment [12] was “inactive” each time.

These data come from PubChem BioAssay (Tox21).
